In all, about 33,000 sequences were measured (“normalized occupancy”: median about 0.075, highest 2% from about 0.095 on). The full list was thinned out, with the highest values kept by preference.

MaxL homodimer, sequence (P61244 whole entry): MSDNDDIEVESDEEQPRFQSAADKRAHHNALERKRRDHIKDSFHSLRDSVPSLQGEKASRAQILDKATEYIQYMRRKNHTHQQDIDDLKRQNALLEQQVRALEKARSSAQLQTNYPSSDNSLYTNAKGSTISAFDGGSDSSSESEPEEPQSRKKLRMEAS

The test addresses MaxL homodimer (Homo sapiens, UniProt P61244 1-160). Description: universal protein-binding microarray (PBM); PBS-based mixture, 10 nM His-tagged protein dimer, 2% milk, 200 ng/uL BSA, 50 ng/uL salmon testes DNA, 0.02% TX-100; detection with Alexa 488 anti-His antibody;; high values mean tight binding. As to conditions: protein: recombinant; tags: C-terminal His-tag (pET21a); chain copies: 2; dsDNA, one strand shown. A digest of the protocol: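 His-tagged protein dimer at 10 nM was incubated on Agilent 4 x 44 K arrays with the 'all 10-mer' universal design. Bound protein was tagged with 10 ng/μL fluorophore-conjugated anti-His antibody, and arrays were scanned on a GenePix 4400A. Binding occupancy for each 8-mer is its fluorescence intensity normalised to the highest-ranked 8-mer's intensity.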
In the case of CGATTAAG, the binding signal turned out to be 0.0743 normalized occupancy.

In the case of CGTGCTTC, the binding signal is 0.0896 normalized occupancy.

Take ATGAAGCG: the binding signal was determined as 0.0749 normalized occupancy.

Regarding ACGCATAC, the binding signal was 0.0842 normalized occupancy.

As to CAATTATG, the binding signal is 0.0802 normalized occupancy.

GACGTGCC: the binding signal amounted to 0.0841 normalized occupancy.

With CACCCGTA, the binding signal turned out to be 0.0782 normalized occupancy.

On to GATGCTGC, for which the binding signal is 0.078 normalized occupancy.

Consider CCACGTTC, for which the binding signal turned out to be 0.0913 normalized occupancy.

For the sequence ACACACGC, the binding signal came out at 0.103 normalized occupancy.

As to GCTTCTTA, the binding signal was 0.0746 normalized occupancy.

Take CTAGAATA: the binding signal is 0.0796 normalized occupancy.

In the case of ACGCTGTA, the binding signal turned out to be 0.0841 normalized occupancy.

With CTTTTCGA, the binding signal was 0.0725 normalized occupancy.

On to GTGACCCA, for which the binding signal stood at 0.0762 normalized occupancy.

With AATGTGAT, the binding signal was 0.101 normalized occupancy.

Turning to CGCACGCG, the binding signal is 0.121 normalized occupancy.

With CAACATGG, the binding signal was 0.0932 normalized occupancy.

AATTTCTA: the binding signal stood at 0.0767 normalized occupancy.

Regarding ACAGAAGA, the binding signal worked out at 0.0734 normalized occupancy.

For the sequence GCTCCCAC, the binding signal stood at 0.075 normalized occupancy.

With CCACGGAC, the binding signal stood at 0.0742 normalized occupancy.

ATCATATA: the binding signal was 0.0893 normalized occupancy.

On to TCACGAAA, for which the binding signal turned out to be 0.0755 normalized occupancy.

As to ACGTGTCT, the binding signal was 0.0997 normalized occupancy.

As to AAATGCAT, the binding signal was found to be 0.079 normalized occupancy.

As for ATATGGTA, the binding signal amounted to 0.0884 normalized occupancy.

In the case of GCATGCCC, the binding signal was 0.105 normalized occupancy.

Regarding AGTGTGCA, the binding signal amounted to 0.0821 normalized occupancy.

For CACGTTGG, the binding signal is 0.122 normalized occupancy.

In the case of AAAATGAC, the binding signal amounted to 0.0766 normalized occupancy.

With GCACATAC, the binding signal was found to be 0.0803 normalized occupancy.

On to CCGAGTAG, for which the binding signal amounted to 0.0732 normalized occupancy.

On to AGAGATTC, for which the binding signal was determined as 0.0757 normalized occupancy.

For AGGTGTTA, the binding signal is 0.0801 normalized occupancy.

Turning to ACGCGTCG, the binding signal was determined as 0.0769 normalized occupancy.

On to AACACGCG, for which the binding signal was found to be 0.12 normalized occupancy.

CCCACGCG: the binding signal amounted to 0.148 normalized occupancy.

In the case of CATTTGAG, the binding signal stood at 0.0913 normalized occupancy.

Regarding TCACATGA, the binding signal came out at 0.109 normalized occupancy.

On to AACGTTCA, for which the binding signal amounted to 0.0836 normalized occupancy.

For CACGCGGG, the binding signal turned out to be 0.145 normalized occupancy.

Consider GGTACGAC, for which the binding signal stood at 0.0721 normalized occupancy.

Regarding ACGTGATG, the binding signal was found to be 0.103 normalized occupancy.

For the sequence GCATGGCA, the binding signal was 0.102 normalized occupancy.

Turning to CAGCATCG, the binding signal was found to be 0.0732 normalized occupancy.

Consider CGCGTGTA, for which the binding signal stood at 0.123 normalized occupancy.

Turning to ACGCCATC, the binding signal came out at 0.0794 normalized occupancy.

As for AATGCTCG, the binding signal came to 0.0783 normalized occupancy.

With ACCAAGCA, the binding signal was 0.081 normalized occupancy.

With ACGTGAAT, the binding signal is 0.0824 normalized occupancy.

With GTGGAATA, the binding signal came to 0.0822 normalized occupancy.

With TCAGACGA, the binding signal came out at 0.0739 normalized occupancy.

On to ACTGTTTC, for which the binding signal was 0.0744 normalized occupancy.

For the sequence GCGTGTAC, the binding signal is 0.1 normalized occupancy.

Take ATGGCAGG: the binding signal was found to be 0.0815 normalized occupancy.

In the case of ATAAATAG, the binding signal came out at 0.0754 normalized occupancy.

For AACGCATA, the binding signal stood at 0.0871 normalized occupancy.

With CTGGGGAA, the binding signal was 0.0741 normalized occupancy.

On to AAATACAA, for which the binding signal came to 0.076 normalized occupancy.

For the sequence ACACGCCG, the binding signal was determined as 0.1 normalized occupancy.

As to ACTATTCG, the binding signal came to 0.0759 normalized occupancy.

As for GGTCAGGA, the binding signal amounted to 0.0732 normalized occupancy.

For the sequence AGGCACGC, the binding signal stood at 0.0914 normalized occupancy.

For TATGTGAA, the binding signal came out at 0.0871 normalized occupancy.

Turning to CATGCCGA, the binding signal turned out to be 0.102 normalized occupancy.

With AAGCATCT, the binding signal is 0.0778 normalized occupancy.

As to AATCATCC, the binding signal came to 0.083 normalized occupancy.

With ATACGCAC, the binding signal was found to be 0.0799 normalized occupancy.

Turning to AATGTTCC, the binding signal was 0.0722 normalized occupancy.

In the case of ACATGCGC, the binding signal came out at 0.109 normalized occupancy.

For the sequence ACTCGTGC, the binding signal was determined as 0.0933 normalized occupancy.

Turning to ATATGTTC, the binding signal turned out to be 0.0831 normalized occupancy.

For TCACCTGA, the binding signal was 0.0809 normalized occupancy.

Consider GAAAAGAA, for which the binding signal was found to be 0.0746 normalized occupancy.

In the case of CCATTCTA, the binding signal amounted to 0.0759 normalized occupancy.

Turning to CAGATGCG, the binding signal was found to be 0.078 normalized occupancy.

With CAGCATAC, the binding signal was determined as 0.0829 normalized occupancy.

With ACGTGGTG, the binding signal came out at 0.1 normalized occupancy.

In the case of ATGCAATG, the binding signal turned out to be 0.08 normalized occupancy.

As to CGCCCCCC, the binding signal came out at 0.0791 normalized occupancy.

In the case of GATGGCAA, the binding signal came out at 0.0752 normalized occupancy.

In the case of AGCATGTG, the binding signal is 0.164 normalized occupancy.

Regarding CCCCATGC, the binding signal turned out to be 0.107 normalized occupancy.

For ACGCTGAC, the binding signal stood at 0.0735 normalized occupancy.

Consider GACGCATA, for which the binding signal was 0.0777 normalized occupancy.

In the case of GACAAGCC, the binding signal was found to be 0.0728 normalized occupancy.

Regarding AATGCTGG, the binding signal stood at 0.0789 normalized occupancy.

Take ATGAGGGG: the binding signal is 0.0902 normalized occupancy.

With ACGTGTAT, the binding signal turned out to be 0.117 normalized occupancy.

In the case of GAATGGTA, the binding signal is 0.08 normalized occupancy.

Turning to AGCGTTGC, the binding signal amounted to 0.0728 normalized occupancy.

For the sequence AATGTTTA, the binding signal was 0.0748 normalized occupancy.

Turning to TAGATTGA, the binding signal turned out to be 0.0791 normalized occupancy.

Consider ACAGCATC, for which the binding signal was 0.0767 normalized occupancy.

As to ATCCACGA, the binding signal stood at 0.0905 normalized occupancy.

As for CACATGGA, the binding signal worked out at 0.162 normalized occupancy.

Regarding AATCGAAA, the binding signal was 0.0785 normalized occupancy.

On to CATGGTCA, for which the binding signal was 0.0991 normalized occupancy.

With ATCCGTGG, the binding signal came out at 0.078 normalized occupancy.

Turning to CGGGTGGC, the binding signal was 0.0775 normalized occupancy.

As for CACAGGTG, the binding signal was 0.0857 normalized occupancy.

Consider CCCATACA, for which the binding signal worked out at 0.0836 normalized occupancy.

With ATCATATG, the binding signal was 0.0972 normalized occupancy.

As for CCGTGTTA, the binding signal stood at 0.0848 normalized occupancy.

On to CGCGTCGA, for which the binding signal came to 0.0756 normalized occupancy.

For the sequence ATGCGGAG, the binding signal amounted to 0.0844 normalized occupancy.

Regarding ACGTGAGC, the binding signal came to 0.107 normalized occupancy.

Consider CCCCGTTA, for which the binding signal came to 0.0766 normalized occupancy.

For the sequence GCATAGCC, the binding signal turned out to be 0.0775 normalized occupancy.

For the sequence AAACGAAG, the binding signal came out at 0.0718 normalized occupancy.

CAGCATAA: the binding signal amounted to 0.0808 normalized occupancy.

In the case of CGCATGCC, the binding signal worked out at 0.116 normalized occupancy.

AGTATCAA: the binding signal was determined as 0.0766 normalized occupancy.

Turning to ACATCACG, the binding signal was found to be 0.0884 normalized occupancy.

Turning to AGTCACGA, the binding signal stood at 0.0912 normalized occupancy.

Take GCACGCCA: the binding signal was determined as 0.0859 normalized occupancy.

For AAACGTTA, the binding signal amounted to 0.0739 normalized occupancy.

For AACCTTGT, the binding signal was found to be 0.0729 normalized occupancy.

With ACAATAGA, the binding signal was found to be 0.0762 normalized occupancy.

For the sequence CACGTGCA, the binding signal came out at 0.588 normalized occupancy.

As for CCGCTTAC, the binding signal turned out to be 0.0724 normalized occupancy.

GTTAACCA: the binding signal was 0.0793 normalized occupancy.

For ATGAGGGA, the binding signal was 0.0908 normalized occupancy.

For TCACATAA, the binding signal stood at 0.0812 normalized occupancy.

With AGACATGG, the binding signal worked out at 0.0832 normalized occupancy.

On to CACGTTCA, for which the binding signal was determined as 0.0904 normalized occupancy.

For the sequence GATGTTAC, the binding signal amounted to 0.0818 normalized occupancy.

On to AACACATA, for which the binding signal was determined as 0.0823 normalized occupancy.

In the case of AATACATG, the binding signal turned out to be 0.0934 normalized occupancy.

Consider GATCTTGC, for which the binding signal was determined as 0.0794 normalized occupancy.

As to CCGTGTCG, the binding signal was 0.075 normalized occupancy.

Regarding AGTCACAG, the binding signal turned out to be 0.0732 normalized occupancy.

Take CCACCTGC: the binding signal is 0.0984 normalized occupancy.

Consider AACATCAC, for which the binding signal worked out at 0.0837 normalized occupancy.

In the case of ACGTCGTC, the binding signal is 0.0822 normalized occupancy.

Take GCATGGGA: the binding signal was 0.0967 normalized occupancy.

As for CATCGTGC, the binding signal amounted to 0.0886 normalized occupancy.

As to AACGTTGT, the binding signal turned out to be 0.0817 normalized occupancy.

As to CTGCGTGC, the binding signal came to 0.0861 normalized occupancy.

CTATGGGC: the binding signal is 0.0769 normalized occupancy.

For the sequence AAACACGT, the binding signal was found to be 0.106 normalized occupancy.

Take ACTCTGAA: the binding signal was 0.0737 normalized occupancy.

As for TAGGACTA, the binding signal worked out at 0.0732 normalized occupancy.

Take ACCCACTA: the binding signal worked out at 0.085 normalized occupancy.

In the case of CCATGCCA, the binding signal was 0.0875 normalized occupancy.

In the case of GCCATGAC, the binding signal is 0.0739 normalized occupancy.

In the case of AGTCAGCG, the binding signal was found to be 0.0777 normalized occupancy.

On to CTCTCCAC, for which the binding signal turned out to be 0.0859 normalized occupancy.

For ATAGCGTA, the binding signal is 0.0819 normalized occupancy.

Take AACGTGAC: the binding signal worked out at 0.109 normalized occupancy.

Regarding ATCGCATG, the binding signal came to 0.108 normalized occupancy.

As for CCCGTGAC, the binding signal amounted to 0.0826 normalized occupancy.

Take GACATCCC: the binding signal is 0.0774 normalized occupancy.

AAGTGGAT: the binding signal was 0.0727 normalized occupancy.

On to ACCATGAG, for which the binding signal stood at 0.0976 normalized occupancy.

As for GTGAGTCA, the binding signal stood at 0.0793 normalized occupancy.

Turning to ATGTGGAG, the binding signal is 0.0861 normalized occupancy.

Consider CTATTGTC, for which the binding signal is 0.079 normalized occupancy.

As for AACAGGTG, the binding signal came to 0.102 normalized occupancy.

Regarding CTAAGGTC, the binding signal came to 0.0732 normalized occupancy.

For CTGACTAA, the binding signal is 0.0729 normalized occupancy.

As for GCATGCAA, the binding signal worked out at 0.0988 normalized occupancy.

Consider TACATGCA, for which the binding signal was determined as 0.0895 normalized occupancy.

Take AGATGCAG: the binding signal was determined as 0.0757 normalized occupancy.

On to GGCATCAC, for which the binding signal was 0.0813 normalized occupancy.

GAATCCTA: the binding signal was 0.0741 normalized occupancy.

Consider CACAACCA, for which the binding signal worked out at 0.0825 normalized occupancy.

Regarding AATGCGAC, the binding signal amounted to 0.0782 normalized occupancy.

In the case of ATTGGCAG, the binding signal turned out to be 0.0726 normalized occupancy.

With CCGTCCTC, the binding signal stood at 0.0798 normalized occupancy.

As for CATACACG, the binding signal was determined as 0.097 normalized occupancy.

Consider CCGTGGAC, for which the binding signal amounted to 0.0739 normalized occupancy.

AGCGCCTA: the binding signal was 0.0724 normalized occupancy.

The values above are taken from paper PMC4242493, “Sequence specificity incompletely defines the genome-wide occupancy of Myc”.
